# Measured values from PubChem BioAssay (EPA / NIEHS).
# “And” between values parts separate entries of the source, which are not always exact repeats. Identical values can stand only once. Results filed as inconclusive are left out. The source made the active and inactive calls. Rule for the calls: active = hit-call score of the fitted dose curve at least 0.9, where 1 is the maximum; inconclusive = response in the unintended direction; inactive = score below 0.9.
# Key:
# [1] = biological target: Muscarinic acetylcholine receptor M3 (Homo sapiens) (UniProt P20309); experiment: NVS_GPCR_hM3: NovaScreen (NVS) G Protein-Coupled Receptor Assay for human Muscarinic, M3 Receptor (AID 2283272)
# Sequence of Muscarinic acetylcholine receptor M3 (Homo sapiens) (P20309 whole entry, looked up): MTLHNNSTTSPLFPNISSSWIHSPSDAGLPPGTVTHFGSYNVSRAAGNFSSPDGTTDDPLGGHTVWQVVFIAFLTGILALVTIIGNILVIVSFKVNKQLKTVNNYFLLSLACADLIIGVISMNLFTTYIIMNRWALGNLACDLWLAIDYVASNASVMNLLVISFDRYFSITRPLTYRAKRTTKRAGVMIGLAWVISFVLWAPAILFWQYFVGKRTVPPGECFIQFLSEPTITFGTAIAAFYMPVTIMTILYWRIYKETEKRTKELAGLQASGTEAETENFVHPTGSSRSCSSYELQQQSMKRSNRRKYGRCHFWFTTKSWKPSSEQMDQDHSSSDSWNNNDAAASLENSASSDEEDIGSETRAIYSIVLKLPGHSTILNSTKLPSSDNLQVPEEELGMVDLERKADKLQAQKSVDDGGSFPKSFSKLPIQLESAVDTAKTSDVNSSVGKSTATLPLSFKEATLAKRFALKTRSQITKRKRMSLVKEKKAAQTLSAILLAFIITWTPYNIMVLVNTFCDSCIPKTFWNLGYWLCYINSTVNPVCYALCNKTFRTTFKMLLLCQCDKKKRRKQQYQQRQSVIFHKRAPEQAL
# Protocol: (§1) NVS_GPCR_hM3 is a biochemical, single-readout assay that uses extracted gene-proteins from CHO in a cell-free assay. Measurements were taken 1 hour after chemical dosing in a 96-well plate.NVS_GPCR_hM3 is one of one assay component(s) measured or calculated from the NVS_GPCR_hM3 assay. It is designed to make measurements of radioligand binding, a form of binding reporter, as detected with scintillation counting signals by Filter-based radiodetection technology.Data from the assay component NVS_GPCR_hM3 was analyzed into 1 assay endpoint. This assay endpoint, NVS_GPCR_hM3, was analyzed in the positive analysis fitting direction relative to DMSO as the negative control and baseline of activity. […] Furthermore, this assay endpoint can be referred to as a primary readout, because the performed assay has only produced 1 assay endpoint. […]
# (§2) Binding assays used specific radioligands (tritiated, iodinated) with non-radioactive competitive displacement ligands in agonist or antagonist protocols (as indicated) and various reference compounds and inhibitors to titrate specific binding to receptors and transporters. Most enzyme assays (CYPs, kinases, phosphatases, proteases, HDACs) used recombinant protein and specific substrates (fluorescence mostly, some colorimetric and radioactive) and inhibitors, followed by a biochemical separation of substrate and product. […]
# [2] = biological target: human Histamine 1 Receptor (H1), HRH1 (gene 3269) (UniProt P35367); experiment: NVS_GPCR_hH1: NovaScreen (NVS) G Protein-Coupled Receptor Assay for human Histamine 1 Receptor (H1) (AID 2283268)
# Sequence of human Histamine 1 Receptor (H1), HRH1 (gene 3269) (P35367 whole entry, looked up): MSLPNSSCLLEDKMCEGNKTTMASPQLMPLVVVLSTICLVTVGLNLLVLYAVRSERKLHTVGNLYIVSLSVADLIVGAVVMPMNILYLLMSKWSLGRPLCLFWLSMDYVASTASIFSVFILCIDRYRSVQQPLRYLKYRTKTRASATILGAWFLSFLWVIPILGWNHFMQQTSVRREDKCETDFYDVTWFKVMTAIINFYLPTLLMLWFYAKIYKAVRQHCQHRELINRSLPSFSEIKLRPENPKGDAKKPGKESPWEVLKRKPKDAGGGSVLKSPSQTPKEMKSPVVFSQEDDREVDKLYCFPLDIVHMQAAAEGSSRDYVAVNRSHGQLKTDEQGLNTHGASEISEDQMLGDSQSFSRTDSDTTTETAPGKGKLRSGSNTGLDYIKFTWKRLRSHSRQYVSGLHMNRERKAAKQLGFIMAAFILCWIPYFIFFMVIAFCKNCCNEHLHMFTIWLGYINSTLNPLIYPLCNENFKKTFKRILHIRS
# Protocol: NVS_GPCR_hH1 is a biochemical, single-readout assay that uses extracted gene-proteins in a cell-free assay. Measurements were taken 1 hour after chemical dosing in a 96-well plate.NVS_GPCR_hH1 is one of one assay component(s) measured or calculated from the NVS_GPCR_hH1 assay. It is designed to make measurements of radioligand binding, a form of binding reporter, as detected with scintillation counting signals by Filter-based radiodetection technology.Data from the assay component NVS_GPCR_hH1 was analyzed into 1 assay endpoint. This assay endpoint, NVS_GPCR_hH1, was analyzed in the positive analysis fitting direction relative to DMSO as the negative control and baseline of activity. Using a type of binding reporter, loss-of-signal activity can be used to understand changes in the binding as they relate to the gene HRH1. Furthermore, this assay endpoint can be referred to as a primary readout, because the performed assay has only produced 1 assay endpoint. To generalize the intended target to other relatable targets, this assay endpoint is annotated to the gpcr intended target family, where the subfamily is rhodopsin-like receptor.
# Binding assays used specific radioligands (tritiated, iodinated) with non-radioactive competitive displacement ligands in agonist or antagonist protocols (as indicated) and various reference compounds and inhibitors to titrate specific binding to receptors and transporters. Most enzyme assays (CYPs, kinases, phosphatases, proteases, HDACs) used recombinant protein and specific substrates (fluorescence mostly, some colorimetric and radioactive) and inhibitors, followed by a biochemical separation of substrate and product. All assays for the biochemical HTS were initially run in duplicate at a single concentration (10 uM for CYP450 assays and 25 uM for all others). […] Each assay was run with positive and negative controls, and concurrent controls on every plate. The follow-up (secondary) screen tested active chemical-pairs in concentration series, as well as a few additional assays not tested in the primary screen, some selected negative inactives, and several cases re-run in the concentration series for confirmatory purposes.
# [3] = biological target: D(1A) dopamine receptor (Homo sapiens) (UniProt P21728); experiment: NVS_GPCR_hDRD1: NovaScreen (NVS) G Protein-Coupled Receptor Assay for human Dopamine Receptor D1 (DRD1) (AID 2283269)
# Sequence of D(1A) dopamine receptor (Homo sapiens) (P21728 whole entry, looked up): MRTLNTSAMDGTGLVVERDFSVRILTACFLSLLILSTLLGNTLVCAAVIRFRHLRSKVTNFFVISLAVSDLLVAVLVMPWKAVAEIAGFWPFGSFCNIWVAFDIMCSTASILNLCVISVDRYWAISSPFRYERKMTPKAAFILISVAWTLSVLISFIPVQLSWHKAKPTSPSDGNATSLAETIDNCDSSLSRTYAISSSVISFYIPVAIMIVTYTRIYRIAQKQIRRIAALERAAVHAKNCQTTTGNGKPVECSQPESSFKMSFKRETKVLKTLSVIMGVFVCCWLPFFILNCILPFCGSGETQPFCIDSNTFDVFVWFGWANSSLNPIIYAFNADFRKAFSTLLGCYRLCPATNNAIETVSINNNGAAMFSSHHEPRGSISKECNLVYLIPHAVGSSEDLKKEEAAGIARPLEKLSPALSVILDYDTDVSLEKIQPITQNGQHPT
# Procedure, shortened: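 Extracted HEK293 DRD1 is incubated 1 h with compound and a tritiated or iodinated radioligand, then filtered and counted. Screening runs 25 uM in duplicate with on-plate positive and negative controls.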
# [4] = biological target: human Dopamine Receptor D2 (DRD2), DRD2 (gene 1813) (UniProt P14416); experiment: NVS_GPCR_hDRD2s: NovaScreen (NVS) G Protein-Coupled Receptor Assay for human Dopamine Receptor D2 (DRD2) (AID 2283266)
# Sequence of human Dopamine Receptor D2 (DRD2), DRD2 (gene 1813) (P14416 whole entry, looked up): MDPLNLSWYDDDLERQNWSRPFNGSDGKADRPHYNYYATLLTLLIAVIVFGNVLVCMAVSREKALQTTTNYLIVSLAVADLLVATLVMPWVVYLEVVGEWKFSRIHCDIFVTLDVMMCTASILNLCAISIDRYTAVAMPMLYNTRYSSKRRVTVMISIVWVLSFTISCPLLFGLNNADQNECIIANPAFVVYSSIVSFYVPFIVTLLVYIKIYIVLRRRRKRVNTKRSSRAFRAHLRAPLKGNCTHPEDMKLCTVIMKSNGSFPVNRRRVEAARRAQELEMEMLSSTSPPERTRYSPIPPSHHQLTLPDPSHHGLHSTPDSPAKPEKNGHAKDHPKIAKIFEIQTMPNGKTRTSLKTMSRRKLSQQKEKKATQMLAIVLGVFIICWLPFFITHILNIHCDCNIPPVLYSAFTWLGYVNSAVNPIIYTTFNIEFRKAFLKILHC
# Protocol: as §1, with “NVS_GPCR_hDRD2s” for “NVS_GPCR_hM3”, “1.5 hours” for “1 hour”, “plate.NVS_GPCR_hDRD2s” for “plate.NVS_GPCR_hM3”, “NVS_GPCR_hDRD2s,” for “NVS_GPCR_hM3,”
# as §2
# [5] = biological target: Muscarinic acetylcholine receptor M1 (Homo sapiens) (UniProt P11229); experiment: NVS_GPCR_hM1: NovaScreen (NVS) G Protein-Coupled Receptor Assay for human Muscarinic, M1 Receptor (AID 2283270)
# Sequence of Muscarinic acetylcholine receptor M1 (Homo sapiens) (P11229 whole entry, looked up): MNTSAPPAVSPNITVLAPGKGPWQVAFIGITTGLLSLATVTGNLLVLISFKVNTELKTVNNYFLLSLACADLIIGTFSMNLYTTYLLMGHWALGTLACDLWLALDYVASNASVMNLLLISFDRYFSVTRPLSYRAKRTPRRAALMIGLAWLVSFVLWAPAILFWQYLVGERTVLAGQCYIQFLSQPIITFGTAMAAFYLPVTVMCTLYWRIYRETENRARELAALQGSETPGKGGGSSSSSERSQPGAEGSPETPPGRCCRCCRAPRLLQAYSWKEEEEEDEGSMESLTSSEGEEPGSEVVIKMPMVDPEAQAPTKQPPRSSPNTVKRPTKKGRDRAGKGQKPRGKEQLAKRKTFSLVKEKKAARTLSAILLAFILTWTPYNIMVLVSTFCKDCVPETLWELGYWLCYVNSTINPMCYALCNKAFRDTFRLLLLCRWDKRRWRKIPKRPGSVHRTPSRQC
# Procedure, shortened: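 Cell-free radioligand displacement using membrane protein extracted from CHO cells, read by filter-based scintillation counting 1 h after dosing. Loss of bound signal fitted versus DMSO; primary screen single concentration 25 uM in duplicate, actives followed by concentration series.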
# [6] = biological target: human Leukotriene B4 Receptor 1 (LTB4-BLT1), LTB4R (gene 1241) (UniProt Q15722); experiment: NVS_GPCR_hLTB4_BLT1: NovaScreen (NVS) G Protein-Coupled Receptor Assay for human Leukotriene B4 Receptor 1 (LTB4-BLT1) (AID 2283271)
# Sequence of human Leukotriene B4 Receptor 1 (LTB4-BLT1), LTB4R (gene 1241) (Q15722 whole entry, looked up): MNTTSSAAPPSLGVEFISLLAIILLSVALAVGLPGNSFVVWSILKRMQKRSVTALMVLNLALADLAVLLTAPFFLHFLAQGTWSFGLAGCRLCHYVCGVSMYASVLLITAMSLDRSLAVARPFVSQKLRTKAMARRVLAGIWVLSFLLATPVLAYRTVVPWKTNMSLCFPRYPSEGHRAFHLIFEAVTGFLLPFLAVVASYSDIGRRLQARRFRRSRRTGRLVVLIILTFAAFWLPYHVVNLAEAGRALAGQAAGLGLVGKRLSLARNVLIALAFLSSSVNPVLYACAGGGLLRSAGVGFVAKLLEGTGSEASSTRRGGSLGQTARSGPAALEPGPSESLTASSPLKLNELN
# Procedure, shortened: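 Radioligand displacement binding on receptor extracted from human neutrophils, cell-free, 1 h after dosing; filter-based scintillation counting. Primary screen in duplicate at 25 uM, actives retested in concentration-response up to 50 uM; loss of signal versus DMSO.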
# [7] = biological target: Type-1 angiotensin II receptor (Homo sapiens) (UniProt P30556); experiment: NVS_GPCR_hAT1: NovaScreen (NVS) G Protein-Coupled Receptor Assay for human Angiotensin II receptor type 1 (AT1) (AID 2283263)
# Sequence of Type-1 angiotensin II receptor (Homo sapiens) (P30556 whole entry, looked up): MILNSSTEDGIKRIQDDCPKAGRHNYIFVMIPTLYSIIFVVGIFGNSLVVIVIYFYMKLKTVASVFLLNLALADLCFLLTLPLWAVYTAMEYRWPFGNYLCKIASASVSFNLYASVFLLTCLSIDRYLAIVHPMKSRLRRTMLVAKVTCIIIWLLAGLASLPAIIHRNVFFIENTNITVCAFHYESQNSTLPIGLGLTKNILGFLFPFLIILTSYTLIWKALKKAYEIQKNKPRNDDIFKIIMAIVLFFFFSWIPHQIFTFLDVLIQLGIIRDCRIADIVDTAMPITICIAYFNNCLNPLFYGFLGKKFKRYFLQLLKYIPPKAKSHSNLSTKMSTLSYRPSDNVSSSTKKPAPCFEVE
# Procedure, shortened: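 Membranes from KAN-TS cells; radioligand competitive displacement, 3 h, filtration and scintillation counting. Single-point duplicate screen at 25 uM, then concentration-response up to 50 uM for hits; loss of signal fitted versus DMSO.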
# [8] = biological target: human Dopamine Receptor D4.4 (DRD4.4), DRD4 (gene 1815) (UniProt P21917); experiment: NVS_GPCR_hDRD4.4: NovaScreen (NVS) G Protein-Coupled Receptor Assay for human Dopamine Receptor D4.4 (DRD4.4) (AID 2283264)
# Sequence of human Dopamine Receptor D4.4 (DRD4.4), DRD4 (gene 1815) (P21917 whole entry, looked up): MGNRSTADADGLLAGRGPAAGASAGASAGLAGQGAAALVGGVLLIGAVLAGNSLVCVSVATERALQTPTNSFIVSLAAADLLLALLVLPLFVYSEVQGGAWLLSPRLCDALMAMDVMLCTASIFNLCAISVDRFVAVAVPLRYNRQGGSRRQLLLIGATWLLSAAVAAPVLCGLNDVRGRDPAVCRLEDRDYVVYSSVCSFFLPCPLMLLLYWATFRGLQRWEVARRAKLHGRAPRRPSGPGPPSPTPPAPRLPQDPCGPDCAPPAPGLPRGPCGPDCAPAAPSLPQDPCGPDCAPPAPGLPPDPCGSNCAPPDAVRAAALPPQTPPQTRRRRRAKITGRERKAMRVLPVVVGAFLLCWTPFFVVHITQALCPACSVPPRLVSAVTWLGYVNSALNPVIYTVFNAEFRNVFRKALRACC
# Procedure, shortened: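 Radioligand displacement on human DRD4.4 from CHO-derived membranes, 1 hour incubation, bound counts read by filtration and scintillation. Primary screen in duplicate at 25 uM; actives followed up in concentration series.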
# [9] = biological target: human Endothelin Receptor Type A (ETA), EDNRA (gene 1909) (UniProt P25101); experiment: NVS_GPCR_hETA: NovaScreen (NVS) G Protein-Coupled Receptor Assay for human Endothelin Receptor Type A (ETA) (AID 2283265)
# Sequence of human Endothelin Receptor Type A (ETA), EDNRA (gene 1909) (P25101 whole entry, looked up): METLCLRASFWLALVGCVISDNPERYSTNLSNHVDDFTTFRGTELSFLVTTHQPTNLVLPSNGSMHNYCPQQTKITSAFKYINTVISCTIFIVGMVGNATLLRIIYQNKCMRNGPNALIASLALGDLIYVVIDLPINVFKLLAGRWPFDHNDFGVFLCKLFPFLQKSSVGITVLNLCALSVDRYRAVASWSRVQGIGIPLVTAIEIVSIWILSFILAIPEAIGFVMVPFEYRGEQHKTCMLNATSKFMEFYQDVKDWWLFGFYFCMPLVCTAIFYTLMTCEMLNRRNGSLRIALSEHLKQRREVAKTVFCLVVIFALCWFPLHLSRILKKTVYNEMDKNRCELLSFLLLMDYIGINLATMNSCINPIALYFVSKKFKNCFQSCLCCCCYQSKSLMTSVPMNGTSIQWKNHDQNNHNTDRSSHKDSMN
# Procedure, shortened: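 Cell-free radioligand displacement using SH-SY5Y-derived protein, 3 h incubation, filter-based scintillation counting. Primary screen in duplicate at 25 uM; actives then run in concentration-response up to 50 uM; loss of binding fitted versus DMSO.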
# [10] = biological target: human Endothelin Receptor Type B (ETB), EDNRB (gene 1910) (UniProt P24530); experiment: NVS_GPCR_hETB: NovaScreen (NVS) G Protein-Coupled Receptor Assay for human Endothelin Receptor Type B (ETB) (AID 2283267)
# Sequence of human Endothelin Receptor Type B (ETB), EDNRB (gene 1910) (P24530 whole entry, looked up): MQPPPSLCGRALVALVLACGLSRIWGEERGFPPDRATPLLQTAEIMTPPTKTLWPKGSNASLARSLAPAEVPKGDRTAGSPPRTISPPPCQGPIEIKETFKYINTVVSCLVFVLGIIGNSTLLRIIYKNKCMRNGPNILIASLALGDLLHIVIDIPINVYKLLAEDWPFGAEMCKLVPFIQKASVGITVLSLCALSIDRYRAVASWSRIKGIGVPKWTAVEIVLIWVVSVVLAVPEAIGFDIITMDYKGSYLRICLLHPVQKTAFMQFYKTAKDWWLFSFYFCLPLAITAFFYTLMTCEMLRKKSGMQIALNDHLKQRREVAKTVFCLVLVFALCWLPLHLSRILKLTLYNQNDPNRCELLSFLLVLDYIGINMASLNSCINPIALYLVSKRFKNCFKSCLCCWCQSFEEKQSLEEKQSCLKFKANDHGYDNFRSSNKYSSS
# Procedure, shortened: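 Human astrocytoma cell membranes; radioligand competitive binding read by filter scintillation counting 4 hours after dosing. Single-concentration duplicate screen at 25 uM, then singleton concentration-response up to 50 uM; loss of signal versus DMSO.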
structure (smiles),measurement,setting,value
CCCC1COC(Cn2cncn2)(c2ccc(Cl)cc2Cl)O1 (centres undefined),AC50,[1],4.96 µM (active)
COP(=S)(OC)Oc1nc(Cl)c(Cl)cc1Cl,outcome,[2],inactive
same,AC50,[3],12.6 µM (active)
CC(C)Oc1cc(-n2nc(C(C)(C)C)oc2=O)c(Cl)cc1Cl,outcome,[2],inactive
CN(C)C(=S)SSC(=S)N(C)C,AC50,[3],4.51 µM (active)
COc1ccc(C(c2ccc(OC)cc2)C(Cl)(Cl)Cl)cc1,outcome,[4],inactive
same,outcome,[3],inactive
same,outcome,[5],inactive
same,outcome,[6],inactive
same,outcome,[1],inactive
OC(c1ccc(Cl)cc1)(c1cncnc1)c1ccccc1Cl (centres undefined),outcome,[6],inactive
CO/C=C(/C(=O)OC)c1ccccc1Oc1cc(Oc2ccccc2C#N)ncn1,outcome,[3],inactive
same,AC50,[6],14.6 µM (active)
C#CCOS(=O)OC1CCCCC1Oc1ccc(C(C)(C)C)cc1 (centres undefined),outcome,[7],inactive
same,AC50,[3],25 µM (active)
Cc1ccc(-c2c(Cl)nc(C#N)n2S(=O)(=O)N(C)C)cc1,outcome,[8],inactive
same,outcome,[4],inactive
O=C(Nc1ccccc1)Nc1ccnc(Cl)c1,AC50,[3],14.5 µM (active)
C=CCC1=C(C)C(OC(=O)C2C(C=C(C)C)C2(C)C)CC1=O (centres undefined),outcome,[7],inactive
same,outcome,[9],inactive
same,AC50,[3],41.6 µM (active) and 29.3 µM (active)
CNC(=S)S,outcome,[2],inactive
CCNc1nc(Cl)nc(NC(C)C)n1,outcome,[7],inactive
same,outcome,[2],inactive
CCCCNC(=O)OCC#CI,AC50,[3],15.3 µM (active) and 9.21 µM (active)
C=CCC1=C(C)[C@@H](OC(=O)[C@@H]2[C@@H](C=C(C)C)C2(C)C)CC1=O,AC50,[3],25 µM (active)
CC1COC(Cn2cncn2)(c2ccc(Oc3ccc(Cl)cc3)cc2Cl)O1 (centres undefined),outcome,[10],inactive
same,AC50,[3],6.97 µM (active)
same,outcome,[6],inactive
